# Rows were chosen to be rich in hits. Some 11% of all compounds tested hit in one or more screens of this group.
# HP1b chromo inh: HP1-beta chromodomain-methylated histone interaction inhibition. P83916. AlphaScreen HP1-beta / biotin-H3K9me3 peptide binding. Potency, µM (titrated, usually from 114 µM), without a hit: top-dose activity change, negative = inhibition, actives largely listed as inhibitors. hit rate 0.56% among 390,000; further: potency means the concentration at half of the fitted maximal effect; nearly all actives have a fitted effect of over 70% in size
#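 Compound inhibition of the preformed complex between 50 nM HP1-beta and 50 nM biotinylated H3K9me3 peptide was read by AlphaScreen. Buffer was PBS pH 7.4 with 0.01% Tween-20. Incubations ran 30 min at room temperature, with 10 ug/mL donor/acceptor beads.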
# L3MBTL1 block: inhibitors of human L3MBTL1. Q9Y468. AlphaScreen L3MBTL1–H3K9me1 peptide binding. Potency, µM (series often up to 57.1 µM), for the others: at the top dose activity, negative = inhibition, actives largely listed as inhibitors. hit rate 0.66% among 230,000; further: potency means the concentration at half of the fitted maximal effect; on the % scale 0 is the no-effect control and ±100 the full control effect; nearly all actives have a fitted effect of over 60% in size
# Target sequence (Q9Y468 whole entry, looked up): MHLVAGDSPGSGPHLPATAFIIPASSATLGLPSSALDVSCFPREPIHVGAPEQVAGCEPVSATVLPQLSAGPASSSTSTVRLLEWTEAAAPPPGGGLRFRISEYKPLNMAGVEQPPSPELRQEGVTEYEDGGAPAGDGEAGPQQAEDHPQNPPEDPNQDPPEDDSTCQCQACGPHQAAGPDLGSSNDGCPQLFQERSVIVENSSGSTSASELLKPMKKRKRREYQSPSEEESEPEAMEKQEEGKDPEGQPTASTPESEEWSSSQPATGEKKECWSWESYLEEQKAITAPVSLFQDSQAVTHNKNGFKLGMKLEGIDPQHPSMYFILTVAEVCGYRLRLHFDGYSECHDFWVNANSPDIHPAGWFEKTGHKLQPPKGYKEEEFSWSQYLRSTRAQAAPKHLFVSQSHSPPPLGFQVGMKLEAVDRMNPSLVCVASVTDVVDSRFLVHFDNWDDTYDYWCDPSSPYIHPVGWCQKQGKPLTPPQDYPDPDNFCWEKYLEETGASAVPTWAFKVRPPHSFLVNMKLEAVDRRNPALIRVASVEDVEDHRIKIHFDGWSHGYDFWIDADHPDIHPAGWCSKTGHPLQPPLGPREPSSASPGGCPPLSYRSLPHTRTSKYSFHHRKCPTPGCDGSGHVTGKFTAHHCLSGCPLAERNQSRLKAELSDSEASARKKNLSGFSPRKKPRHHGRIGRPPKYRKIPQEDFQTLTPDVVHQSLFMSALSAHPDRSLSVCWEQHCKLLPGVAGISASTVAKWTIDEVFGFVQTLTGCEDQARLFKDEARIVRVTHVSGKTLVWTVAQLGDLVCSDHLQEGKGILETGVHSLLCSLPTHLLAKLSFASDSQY
#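 Read-out is AlphaScreen signal from streptavidin donor and nickel chelate acceptor beads (10 ug/mL final each) bridging L3MBTL1 (50 nM) and biotinylated K9-monomethylated H3(1-15) peptide (75 nM), after 30 min compound exposure at room temperature.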
# JMJD2A Tudor inh: blocks the human JMJD2A Tudor domain; Potency, µM (top dose mostly 114 µM), for the others: at the highest dose activity change, negative = inhibition, hits mostly inhibitors; AlphaScreen JMJD2A-Tudor / H3K4me3 peptide binding; hit rate 4.4% among 390,000; O75164; further: potency means the concentration at half of the fitted maximal effect; on the % scale 0 is the no-effect control and ±100 the full control effect; nearly all actives have a fitted effect of over 50% in size
# PI5P4Ka inh: inhibitors of human PI5P4K alpha | P48426 | PI5P4Kalpha enzyme, ADP-Glo luminescence, 60 min; stronger effect = lower value | max response, % | hit rate 1.2% among 330,000 | AID 652105; active means max response of -50% or lower; inconclusive means between -30% and -50%; inactive means -30% or higher; further: value at the top dose of about 77 µM; on the % scale 0 is the no-effect control and ±100 the full control effect
#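 ADP-Glo luminescence end-point read after a 60 min room-temperature kinase reaction of PI5P4Kalpha plus substrate, initiated with ATP at 5 microM final. Buffer: 0.038 M HEPES pH 7.4, EGTA, 0.1% CHAPS, 5% DMSO.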
# BAZ2B block: BAZ2B (human) inhibition. Q9UIF8. AlphaScreen BAZ2B-H3K14Ac peptide displacement. Potency, µM (highest dose often 114 µM), inactives show at the highest dose activity change, negative = inhibition, actives largely listed as inhibitors. hit rate 4.4% among 360,000. AID 504333; further: potency means the concentration at half of the fitted maximal effect; on the % scale 0 is the no-effect control and ±100 the full control effect; nearly all actives have a fitted effect of over 60% in size
#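 Multi-concentration screen (max 110 uM) measuring displacement of acetylated histone H3 peptide from BAZ2B by AlphaScreen, using 50 nM protein, 50 nM peptide and 10 ug/mL streptavidin donor plus Ni-chelate acceptor beads.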
# G9a block: inhibitors of human histone lysine methyltransferase G9a; Potency, µM (series often up to 102 µM), for the others: at the top dose activity, negative = inhibition, most hits filed as inhibitors; hit rate 8.8% among 350,000; G9a H3K9 monomethylation, AlphaScreen, 2 h; Q96KQ7; further: potency means the concentration at half of the fitted maximal effect; on the % scale 0 is the no-effect control and ±100 the full control effect; nearly all actives have a fitted effect of over 75% in size
#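 G9a (20 nM) was preincubated 15 min with compound, then reacted 2 h at room temperature with 500 nM biotin-H3K9 peptide and 20 µM SAM. Monomethyl-H3K9 detected by AlphaScreen using anti-H3K9me1 antibody.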
# Numbers without * were called inactive; ? = inconclusive; . = no result given; ! = not confirmed by another sample; [ ] = remark or other dose. Unless noted, the call rests on the fitted dose curve; in most records, active means well fitted inhibition curve with a large enough effect; inconclusive means small, poorly fitted or top-dose-only effect; inactive means no such curve, though single readings can be large or run the other way.
SMILES,HP1b chromo inh,L3MBTL1 block,JMJD2A Tudor inh,PI5P4Ka inh,BAZ2B block,G9a block
CCOC(=O)C1CCN(Cc2ccc(Cl)nc2)CC1,44%,.,-11%,-2,0%,7%[2.33 µM]
O=C1NC(=O)C(=Cc2ccc(-c3ccccc3[N+](=O)[O-])o2)C(=O)N1,-1%,.,?,0,?,.
O=C(O)CCn1cc(C=C2C(=O)NC(=S)NC2=O)c(-c2cccc(Cl)c2)n1,3%,-18%,50µM*,-86*,?,2.5µM*
Cn1c(O)c(/C=C/C=Nc2ccccc2)c(=O)n(C)c1=S,24%,-6%,-14%,-30,-1%,45µM*
O=C1NC(=S)NC(=O)C1=Cc1cccc2cc3ccccc3cc12,8%,-1%,-21%,-70*,32µM*,16µM*
COc1ccc(S(=O)(=O)Nc2ccccc2OC)cc1N=Nc1c(O)[nH]c(=S)[nH]c1=O,?,-16%,?,-16,.,.
C[C@]12CC[C@H]3[C@@H](CCC4C[C@H](O)CC[C@@]43C)[C@@H]1CC[C@@H]2O (stereo partly specified),.,.,.,.,.,10%[12.7 µM]
O=c1[nH]c(=O)n(Cc2ccco2)c(O)c1C=NCc1ccco1,7%,?,-16%,.,56µM*,-4%[0.501 µM]
O=C1CC2OCC=C3CN4CC[C@]56c7ccccc7N1C5C2[C@H]3C[C@H]46 (stereo partly specified),.,.,.,.,.,17%[59 µM]
CCc1ccc(CNCCc2ccc(F)cc2)cc1,27%,34%,2%,-2,27%,-2%[59 µM]
O=[N+]([O-])c1ccccc1CNCCc1ccc(F)cc1,?,.,10µM*,.,50µM*,7.9µM*
C=CCNC(=S)/N=C/c1c(O)[nH]c(=O)[nH]c1=O,21%,4%,-3%,-52*,8%,.
CC(C)c1ccc2oc(-c3ccc(NC(=O)c4cc5ccccc5o4)cc3)nc2c1,36%,.,9%,.,6%,4%[59 µM]
CCOc1ccccc1CN1CCN(S(=O)(=O)CC)CC1,?,-2%,5.6µM*,.,50µM*,13µM*
CC(=O)[C@H]1CC[C@H]2[C@@H]3CC[C@H]4C[C@](C)(O)CC[C@]4(C)[C@H]3CC[C@]12C,.,.,.,.,.,7.9µM*!
N#Cc1ccccc1NC(=O)c1cccn(Cc2ccccc2)c1=O,33%,.,6%,.,2%,1%[59 µM]
O=S1(=O)CCN(CCc2c[nH]c3ccccc23)CC1,37%,5%,-13%,4,-8%,0%
CC(=O)[C@@]1(O)CC[C@H]2C3CCC4=CC(=O)CC[C@]4(C)C3CC[C@@]21C (stereo partly specified),.,.,.,.,.,3%[12.7 µM]
CCOC(=O)c1ccc(NC(c2ccc(N(C)C)cc2)P(=O)(OC(C)C)OC(C)C)cc1 (stereo unspecified),?,?,50µM*,0,32µM*,35µM*
CN1C(=O)N(C)C(=O)C2(Cc3ccccc3N3CCOCC32)C1=O (stereo unspecified),37%,-4%,-15%,1,-13%,-3%[12.7 µM]
O=[N+]([O-])c1ccccc1CNCCc1c[nH]c2ccccc12,?,-10%,22µM*,-2,50µM*,.
O=[N+]([O-])c1ccc(CNCCc2ccccc2)cc1,?,6%,20µM*,21,50µM*,7.9µM*
CC(N=Cc1c(O)n(C2CC2)c(=S)[nH]c1=O)c1ccccc1 (stereo unspecified),37%,5%,1%,7,-8%,-42%
COc1ccc(N=Nc2c(O)[nH]c(=S)[nH]c2=O)cc1,-8%,-2%,-22%,-16,-36%,?
C(#CCN1CCOCC1)COCC#Cc1ccccc1,37%,6%,?,.,?,?
Cc1c(NC(=O)C(C)OC(=O)Cc2ccccc2)c(=O)n(-c2ccccc2)n1C (stereo unspecified),22%,.,-15%,.,1%,3%[59 µM]

# Bioassay records from PubChem.
